In PubChem BioAssay (EPA / NIEHS):
Values joined by “and” are separate entries in the source; they are usually repeats but may differ in a detail not shown here. Equal values may be shown once. Records with an inconclusive call do not appear. Active and inactive are the calls of the source. The calls were made as follows, unless noted: active = hit-call score of the fitted dose curve at least 0.9, where 1 is the maximum; inactive = score below 0.9.

Columns and labels:
[1] = biological target: Peroxisome proliferator-activated receptor gamma (Homo sapiens) (UniProt P37231); assay: OT_PPARg_PPARgSRC1_0480: Odyssey Thera (OT) 8-hour Protein-Complementation Assay for Peroxisome Proliferator-activated Receptor Gamma / SRC-1 Co-activator (AID 2283387; active = hit-call score of the fitted dose curve at least 0.9, where 1 is the maximum;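 also: nuclear to cytoplasmic split Venus YFP fluorescence ratio reporting PPARg SRC-1 interaction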)
Peroxisome proliferator-activated receptor gamma (Homo sapiens), sequence (P37231 whole entry, looked up, the tested form may be a part): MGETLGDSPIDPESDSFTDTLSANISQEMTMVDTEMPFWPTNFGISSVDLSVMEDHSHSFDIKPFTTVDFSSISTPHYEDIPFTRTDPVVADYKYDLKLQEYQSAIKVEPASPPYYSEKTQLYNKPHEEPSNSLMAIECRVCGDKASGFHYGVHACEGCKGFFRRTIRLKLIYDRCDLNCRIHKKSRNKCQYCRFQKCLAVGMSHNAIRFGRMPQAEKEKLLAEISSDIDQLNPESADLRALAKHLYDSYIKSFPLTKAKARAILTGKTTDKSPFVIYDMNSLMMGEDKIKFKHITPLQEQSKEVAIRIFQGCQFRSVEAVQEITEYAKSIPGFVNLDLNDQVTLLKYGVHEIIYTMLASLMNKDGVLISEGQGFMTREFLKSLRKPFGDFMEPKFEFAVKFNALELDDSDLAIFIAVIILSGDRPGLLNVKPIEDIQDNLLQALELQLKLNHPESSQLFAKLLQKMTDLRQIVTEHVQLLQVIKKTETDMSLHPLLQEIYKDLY
How it was run: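 Read-out: 488 nm N/C fluorescence ratio from complemented Venus YFP fragments, ≥350 cells per image, gain-of-signal fitted against DMSO baseline. Fusions of PPARg/SRC-1 with IFP1/IFP2 expressed transiently in HEK293T; compounds applied 8 h.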

[2] = biological target: Peroxisome proliferator-activated receptor gamma (Homo sapiens) (UniProt P37231); assay: OT_PPARg_PPARgSRC1_1440: Odyssey Thera (OT) 24-hour Protein-Complementation Assay for Peroxisome Proliferator-activated Receptor Gamma/ SRC-1 Co-activator (AID 2283388; active = hit-call score of the fitted dose curve at least 0.9, where 1 is the maximum;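 also: nuclear to cytoplasmic ratio of reconstituted Venus YFP fluorescence in fixed imaged cells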)
How it was run: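 Cells carrying the PPARg/SRC-1 fragment-complementation reporter receive compound for 24 hours, are fixed and counterstained with Draq5, then imaged. Increased nuclear relative to cytoplasmic YFP fluorescence above DMSO baseline indicates binding activity.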

[3] = read-out: Tumor necrosis factor receptor superfamily member 6 (Homo sapiens) (UniProt P25445); assay: LTEA_HepaRG_FAS: Life Technologies and Expression Analysis (LTEA) Assay for Fas cell surface death receptor (FAS) using HepaRG (AID 2283447); conditions: mRNA level, 48 h; actives raise or lower the signal
How it was run: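 Differentiated HepaRG cells in serum-free induction medium were exposed 48 h to 8 half-log concentrations up to 100 uM in 0.5% DMSO, in duplicate. FAS mRNA was measured by qRT-PCR normalised to ACTB, GAPDH and POLR2A; bidirectional fit versus DMSO.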

[4] = read-out: Fatty acid synthase (Homo sapiens) (UniProt P49327); assay: LTEA_HepaRG_FASN: Life Technologies and Expression Analysis (LTEA) Assay for Fatty Acid Synthase (FASN) using HepaRG (AID 2283448); conditions: mRNA level, 48 h; actives raise or lower the signal;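 as to AC50: differentiated human HepaRG liver cells in serum-free induction medium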
How it was run: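 Differentiated HepaRG cells in serum-free induction medium exposed 48 h in duplicate to eight half-log concentrations, top 100 uM, 0.5% DMSO. FASN mRNA by qRT-PCR normalised to ACTB, GAPDH, POLR2A; bidirectional fit versus DMSO.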

[5] = read-out: Cyclin D2 (CCND2), CCND2 (gene 894); assay: LTEA_HepaRG_CCND2: Life Technologies and Expression Analysis (LTEA) Assay for Cyclin D2 (CCND2) using HepaRG (AID 2283449); conditions: mRNA level, 48 h; actives raise or lower the signal;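 also: CCND2 transcript measured by TaqMan qRT-PCR and normalised to three housekeeping genes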
How it was run: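 Chemicals in 0.5% DMSO, eight half-log concentrations from 100 uM top, were applied in duplicate for 48 h to human HepaRG cells in serum-free induction medium. CCND2 mRNA by TaqMan qRT-PCR, normalised to ACTB/GAPDH/POLR2A; bidirectional fit versus DMSO.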

[6] = read-out: Cyclin Dependent Kinase Inhibitor 1A (CDKN1A), CDKN1A (gene 1026); assay: LTEA_HepaRG_CDKN1A: Life Technologies and Expression Analysis (LTEA) Assay for Cyclin Dependent Kinase Inhibitor 1A (CDKN1A) using HepaRG (AID 2283450); conditions: mRNA level, 48 h; actives raise or lower the signal
How it was run: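 Gain or loss of CDKN1A transcript is scored by bidirectional fitting against 0.5% DMSO vehicle. Human HepaRG cultures receive chemicals for 48 h across an 8-point series peaking at 100 uM; expression comes from qRT-PCR.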

[7] = read-out: catalase (CAT), CAT (gene 847); assay: LTEA_HepaRG_CAT: Life Technologies and Expression Analysis (LTEA) Assay for catalase (CAT) using HepaRG (AID 2283452); conditions: mRNA level, 48 h; actives raise or lower the signal;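 as to AC50: TaqMan qRT-PCR signal normalized to ACTB GAPDH and POLR2A housekeeping genes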
How it was run: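 HepaRG cells in serum-free induction medium, 0.5% DMSO vehicle, exposed 48 h in duplicate over 8 half-log concentrations from 100 uM. CAT mRNA measured by qRT-PCR, normalized to ACTB, GAPDH, POLR2A; bidirectional fit versus DMSO.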

[8] = read-out: flavin-containing dimethylaniline monooxygenases 3 (FMO3), FMO3 (gene 2328); assay: LTEA_HepaRG_FMO3: Life Technologies and Expression Analysis (LTEA) Assay for flavin-containing dimethylaniline monooxygenases 3 (FMO3) using HepaRG (AID 2283453); conditions: mRNA level, 48 h; actives raise or lower the signal;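 as to AC50: differentiated human HepaRG liver cells in serum-free induction medium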
How it was run: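 Differentiated HepaRG cells in serum-free induction medium, exposed 48 h in duplicate to 8 half-log concentrations up to 100 uM in 0.5% DMSO. FMO3 mRNA by qRT-PCR, normalized to ACTB, GAPDH, POLR2A; bidirectional fit vs DMSO.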

[9] = read-out: Cytochrome P450 (CYP1A1), CYP1A1 (gene 1543); assay: LTEA_HepaRG_CYP1A1: Life Technologies and Expression Analysis (LTEA) Assay for Cytochrome P450 (CYP1A1) using HepaRG (AID 2283454); conditions: mRNA level, 48 h; actives raise or lower the signal
How it was run: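 Using HepaRG cultures with 0.5% DMSO as vehicle, eight-concentration exposures (max 100 uM) lasted 48 h. Transcript levels were measured by TaqMan qRT-PCR and normalized to ACTB, GAPDH and POLR2A.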

[10] = read-out: Cyclin D1 (CCND1), CCND1 (gene 595); assay: LTEA_HepaRG_CCND1: Life Technologies and Expression Analysis (LTEA) Assay for Cyclin D1 (CCND1) using HepaRG (AID 2283451); conditions: mRNA level, 48 h; actives raise or lower the signal;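 as to AC50: differentiated human HepaRG liver cells in serum-free induction medium; TaqMan qRT-PCR transcript level normalised to ACTB GAPDH and POLR2A housekeeping genes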
How it was run: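 Expression change is measured by qRT-PCR in HepaRG cells after 48 h treatment across eight concentrations topping at 100 uM, with duplicate wells and DMSO (0.5%) serving as baseline for bidirectional fitting.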

Measured: AC50

Fatty acid synthase (Homo sapiens), sequence (P49327 whole entry, looked up): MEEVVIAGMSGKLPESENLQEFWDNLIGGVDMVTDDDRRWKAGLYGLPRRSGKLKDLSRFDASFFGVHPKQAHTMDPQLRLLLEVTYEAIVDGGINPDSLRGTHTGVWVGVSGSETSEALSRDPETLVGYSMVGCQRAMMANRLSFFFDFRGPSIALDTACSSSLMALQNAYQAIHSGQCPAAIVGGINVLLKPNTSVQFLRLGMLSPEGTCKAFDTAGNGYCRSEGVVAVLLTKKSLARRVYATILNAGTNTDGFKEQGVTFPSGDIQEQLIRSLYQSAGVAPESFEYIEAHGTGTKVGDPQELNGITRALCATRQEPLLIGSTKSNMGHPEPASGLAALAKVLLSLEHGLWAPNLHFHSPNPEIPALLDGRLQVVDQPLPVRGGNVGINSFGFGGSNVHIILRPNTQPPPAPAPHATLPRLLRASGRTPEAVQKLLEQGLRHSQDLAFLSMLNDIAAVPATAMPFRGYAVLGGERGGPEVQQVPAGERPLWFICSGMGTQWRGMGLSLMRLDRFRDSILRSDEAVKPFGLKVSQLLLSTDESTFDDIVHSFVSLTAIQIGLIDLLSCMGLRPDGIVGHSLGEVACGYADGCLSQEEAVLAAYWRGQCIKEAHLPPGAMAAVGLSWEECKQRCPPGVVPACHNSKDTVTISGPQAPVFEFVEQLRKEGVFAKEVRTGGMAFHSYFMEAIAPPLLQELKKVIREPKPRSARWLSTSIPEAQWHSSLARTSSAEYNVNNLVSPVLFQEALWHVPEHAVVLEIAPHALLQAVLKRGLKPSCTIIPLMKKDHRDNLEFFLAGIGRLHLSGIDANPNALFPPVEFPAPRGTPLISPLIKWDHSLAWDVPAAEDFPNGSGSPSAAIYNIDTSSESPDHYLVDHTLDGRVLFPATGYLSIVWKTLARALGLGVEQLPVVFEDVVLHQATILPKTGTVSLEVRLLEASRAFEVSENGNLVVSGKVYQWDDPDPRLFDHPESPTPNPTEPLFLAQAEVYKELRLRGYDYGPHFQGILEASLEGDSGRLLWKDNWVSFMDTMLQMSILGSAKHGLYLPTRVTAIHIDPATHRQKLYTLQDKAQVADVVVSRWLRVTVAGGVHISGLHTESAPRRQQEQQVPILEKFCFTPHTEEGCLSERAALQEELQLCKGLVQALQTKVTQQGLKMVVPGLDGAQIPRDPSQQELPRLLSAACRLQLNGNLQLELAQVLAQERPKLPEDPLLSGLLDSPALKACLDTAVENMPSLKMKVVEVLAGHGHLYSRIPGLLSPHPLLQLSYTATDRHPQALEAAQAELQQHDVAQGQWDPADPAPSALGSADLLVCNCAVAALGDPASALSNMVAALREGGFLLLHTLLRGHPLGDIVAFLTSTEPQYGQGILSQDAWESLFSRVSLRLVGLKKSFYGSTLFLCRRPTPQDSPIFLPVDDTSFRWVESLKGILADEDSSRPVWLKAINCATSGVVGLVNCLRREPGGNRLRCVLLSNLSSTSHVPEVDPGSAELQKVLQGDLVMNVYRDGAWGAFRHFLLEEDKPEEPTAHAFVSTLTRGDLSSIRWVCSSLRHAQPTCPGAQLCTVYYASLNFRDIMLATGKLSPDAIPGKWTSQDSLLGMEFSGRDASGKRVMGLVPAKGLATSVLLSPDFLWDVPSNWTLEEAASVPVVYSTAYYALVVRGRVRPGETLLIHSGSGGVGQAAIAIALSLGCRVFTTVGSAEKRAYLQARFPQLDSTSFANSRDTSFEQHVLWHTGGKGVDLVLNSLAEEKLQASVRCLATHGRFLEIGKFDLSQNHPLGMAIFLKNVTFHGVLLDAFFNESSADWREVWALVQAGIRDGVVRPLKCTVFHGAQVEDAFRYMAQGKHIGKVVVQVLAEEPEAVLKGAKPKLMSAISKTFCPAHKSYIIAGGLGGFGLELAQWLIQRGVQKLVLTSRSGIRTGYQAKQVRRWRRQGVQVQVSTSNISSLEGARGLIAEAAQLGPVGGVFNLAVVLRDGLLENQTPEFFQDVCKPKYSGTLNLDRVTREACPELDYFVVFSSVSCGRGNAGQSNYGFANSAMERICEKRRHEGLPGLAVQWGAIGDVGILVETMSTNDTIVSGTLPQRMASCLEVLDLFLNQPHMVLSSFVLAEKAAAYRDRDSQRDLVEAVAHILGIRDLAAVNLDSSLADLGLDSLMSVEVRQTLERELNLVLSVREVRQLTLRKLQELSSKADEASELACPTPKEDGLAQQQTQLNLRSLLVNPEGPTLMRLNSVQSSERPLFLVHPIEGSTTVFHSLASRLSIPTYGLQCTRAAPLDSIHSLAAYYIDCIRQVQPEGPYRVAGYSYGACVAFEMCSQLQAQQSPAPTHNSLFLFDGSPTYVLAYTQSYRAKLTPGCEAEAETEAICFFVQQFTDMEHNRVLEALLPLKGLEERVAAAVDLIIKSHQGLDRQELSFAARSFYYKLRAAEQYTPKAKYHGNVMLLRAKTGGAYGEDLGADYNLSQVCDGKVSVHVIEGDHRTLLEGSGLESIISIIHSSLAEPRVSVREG

COc1ccc2sc(C(=O)Nc3nnn[nH]3)c(OC(C)C)c2c1
active: [3] 63.8 µM | [4] 89.1 µM | [6] 50 µM | [7] 81.3 µM | [8] 10.9 µM | [9] 35.3 µM
inactive: [1] | [2] | [5]

CC[C@H]1OC(=O)[C@H](C)[C@@H](O[C@H]2C[C@@](C)(OC)[C@@H](O)[C@H](C)O2)[C@H](C)[C@@H](O[C@@H]2O[C@H](C)C[C@H](N(C)C)[C@H]2O)[C@](C)(O)C[C@@H](C)C(=O)[C@H](C)[C@@H](O)[C@]1(C)O
active: [9] 53.9 µM
not listed: [10]
inactive: all other assays above

CC(O)CN(CCN(CC(C)O)CC(C)O)CC(C)O (centres undefined)
active: [4] 12.4 µM | [9] 50 µM
not listed: [10]
inactive: all other assays above

CCCN(C1CCN(C(=O)C2CCNCC2)CC1)[C@@H]1CCc2ccc(OC)cc2C1
active: [4] 80.6 µM | [7] 50.1 µM | [8] 57.5 µM
not listed: [10]
inactive: all other assays above

On1ccccc1=S
not listed: [3] | [5]
inactive: all other assays above

O=c1n(CC2CO2)c(=O)n(CC2CO2)c(=O)n1CC1CO1 (centres undefined)
active: [3] 89.1 µM | [6] 58.7 µM
not listed: [10]
inactive: all other assays above

CN(C)c1ccc(N=NS(=O)(=O)O)cc1
active: [9] 17.9 µM
not listed: [1] | [2] | [5]
inactive: all other assays above

CCOCCO
not listed: [5] | [10]
inactive: all other assays above

O=C(O)CC(O)C(=O)O (centres undefined)
active: [9] 77.9 µM
not listed: [5] | [10]
inactive: all other assays above

O=C1CCC(N2C(=O)c3ccccc3C2=O)C(=O)N1 (centres undefined)
active: [9] 67.7 µM
not listed: [10]
inactive: all other assays above

NC(=O)NO
not listed: [1] | [2] | [9]
inactive: all other assays above

CCc1cc(SCc2sc(-c3ccc(C(F)(F)F)cc3)nc2CN2CCN(c3ccc(OC)cc3)CC2)ccc1OCC(=O)O
active: [1] 345 nM and 1.09 µM | [2] 723 nM and 1.02 µM | [3] 26.2 µM | [4] 71.3 µM | [6] 85.4 µM | [10] 93.4 µM | [7] 93.7 µM | [8] 5.55 µM | [9] 7.69 µM

O=C(O)CCN(C1(C(=O)NO)CCCC1)S(=O)(=O)c1ccc(Oc2ccc(F)cc2)cc1
active: [9] 67.5 µM
not listed: [10]
inactive: all other assays above

CC(C)CCO
not listed: [3] | [10]
inactive: all other assays above

CC(=O)OCCC(C)C
active: [9] 73.2 µM
not listed: [10]
inactive: all other assays above

CCOC(=O)COc1ccc2c(c1)CC(NCC(O)c1cccc(Cl)c1)CC2 (centres undefined)
not listed: [2]
inactive: all other assays above

CCOCCOCCOCCO
not listed: [3] | [5]
inactive: all other assays above
